Source: PubChem
Shown are actives, neighbours in structure and some others; about 9.4% of the full set was active somewhere.
IMPase Li cell – cell-permeable IMPase inhibitors with lithium potentiation; CHO-M1 cells, IP1 TR-FRET (IP-One), carbachol + lithium; Potency, µM (top dose mostly 59.4 µM), inactives show at the top dose activity, negative = IMPase inhibition, hits mostly inhibitors; 210,000 tested, 0.35% active;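 also: IP1 builds up when IMPase is blocked and the TR-FRET signal falls; potency is read from the fitted curve at half-maximal effect; plate controls were basal vehicle for no effect and high inhibitor control for full effect; nearly all actives have a fitted effect of over 50% in size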
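Readout is a homogeneous TR-FRET IP1 immunoassay (Ex 320, Em 665 and 620), where raised cytosolic IP1 lowers signal. Cells were CHO-M1 treated 30 min at 37C with test compounds plus a little lithium; AC50 values came from Hill-equation fitting.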
HPGD inh – HPGD (human) dehydrogenase inhibition | purified HPGD, NADH fluorescence kinetic, PGE2 substrate | Potency, µM, for inactives: at the top dose activity change, negative = inhibition, hits mostly inhibitors | 150,000 tested, 4.3% active | AID 894; active = well fitted inhibition curve with a large enough effect, not every such curve was filed as active; inconclusive = small, poorly fitted or top-dose-only effect, or another doubt; inactive = no such curve, though single readings can be large or run the other way; also: potency is read from the fitted curve at half-maximal effect; % is scaled to controls: 0 for no effect and ±100 for the full control effect
Target sequence (P15428 whole entry, looked up): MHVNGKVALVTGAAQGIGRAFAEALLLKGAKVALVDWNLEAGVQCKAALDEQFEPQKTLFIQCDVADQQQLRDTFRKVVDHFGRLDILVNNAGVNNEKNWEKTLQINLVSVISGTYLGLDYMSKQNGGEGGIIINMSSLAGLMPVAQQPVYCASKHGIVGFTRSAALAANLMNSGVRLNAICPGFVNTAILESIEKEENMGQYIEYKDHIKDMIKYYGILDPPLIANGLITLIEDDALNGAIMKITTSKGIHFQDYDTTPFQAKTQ
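20 nM HPGD preincubated 15 min at room temperature with compound in 50 mM Tris-HCl pH 8, 0.01% Tween 20. Started with 1 mM NAD+ and 30 uM prostaglandin E2; NADH fluorescence (360/450 nm) read 5 times over 30-s intervals, last minus first.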
HTT ATP protect – Huntington cell model cytoprotection by ATP luminescence. PC12 HTT-Q103 induced, cytoprotection, ATP luminescence, 40 h. Potency, µM (highest dose often 56.4 µM), inactives show cytoprotection (ATP increase), most hits filed as activators. 230,000 tested, 0.14% active; also: potency is read from the fitted curve at half-maximal effect; % of control where 0% means no effect; nearly all actives have a fitted effect of over 45% in size
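Rat PC12, Q103 Htt exon1-GFP fusion, ecdysone promoter; tebufenozide inducer 100 nM final; compound titration; qHTS, 1500 cells/well; ATPlite luminescent read.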
IMPase inh – cell-permeable inhibitors of inositol monophosphatase (IMPase) | AID 901 | CHO-M1 cells, IP1 accumulation, HTRF TR-FRET ratio | 120,000 tested, under 10 active | P97697 | inhibition (IP1 accumulation), % at 46.1 µM; active = well fitted curve in the direction sought with a large enough effect in the signal ratio, not every such curve was filed as active; inconclusive = small, poorly fitted or top-dose-only effect, or a change in a side signal; inactive = no such curve, though single readings can be large or run the other way; the % refers to the signal ratio;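 also: cells stimulated with carbachol in lithium chloride buffer; plate controls were DMSO basal wells for no effect and reference inhibitor wells for full effect; higher means more IMPase inhibition seen as more IP1 and lower FRET ratio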
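CHO-M1 cells (CHO stably expressing M1 receptor), compound up to 46 uM final, stimulated with carbachol (50 uM as added) in buffer with 50mM LiCl, pH 7.4, 30 min at 37C. Cytosolic IP1 read by TR-FRET; AC50 from Hill fits.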
ALDH1A1 inh – inhibitors of human aldehyde dehydrogenase 1A1 | P00352 | Purified ALDH1A1, NADH fluorescence, propionaldehyde substrate | Potency, µM (titrated, usually from 75.3 µM), inactives show at the top dose activity, negative = inhibition, actives largely listed as inhibitors | 220,000 tested, 7.3% active | AID 1030; active = well fitted inhibition curve with a large enough effect, not every such curve was filed as active; inconclusive = small, poorly fitted or top-dose-only effect, or another doubt; inactive = no such curve, though single readings can be large or run the other way;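 also: potency is read from the fitted curve at half-maximal effect; plate controls were no enzyme wells and a reference inhibitor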
Target sequence (P00352 whole entry, looked up): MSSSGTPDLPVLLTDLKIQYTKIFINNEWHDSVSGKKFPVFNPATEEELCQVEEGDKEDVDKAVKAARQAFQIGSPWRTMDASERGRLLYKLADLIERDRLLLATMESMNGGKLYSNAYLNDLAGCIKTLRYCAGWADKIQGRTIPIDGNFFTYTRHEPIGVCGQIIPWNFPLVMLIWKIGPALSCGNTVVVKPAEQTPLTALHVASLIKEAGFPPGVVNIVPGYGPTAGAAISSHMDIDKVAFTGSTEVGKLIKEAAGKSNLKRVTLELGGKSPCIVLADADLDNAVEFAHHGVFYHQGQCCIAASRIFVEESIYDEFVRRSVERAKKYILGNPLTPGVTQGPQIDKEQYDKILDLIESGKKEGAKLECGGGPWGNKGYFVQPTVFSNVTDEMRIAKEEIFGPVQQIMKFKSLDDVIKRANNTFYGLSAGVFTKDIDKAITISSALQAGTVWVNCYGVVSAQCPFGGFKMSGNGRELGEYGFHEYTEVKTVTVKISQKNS
HTT aggregate – inhibitors of mutant huntingtin aggregate formation in PC12 cells; PC12 HttQ103-GFP aggregates, Acumen cytometry, 40 h; Potency, µM (doses to about 46.1 µM), for the others: at the highest dose activity change, negative = inhibition, actives largely listed as inhibitors; 220,000 tested, 1.1% active; also: potency is read from the fitted curve at half-maximal effect; % is scaled to controls: 0 for no effect and ±100 for the full control effect; nearly all actives have a fitted effect of over 60% in size
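Aggregates are detected as GFP objects 1–25 µm with signal 6 STDEV over background in lysates of induced PC12 cells. These carry Huntingtin exon 1 with 103 glutamines fused to GFP under an ecdysone promoter; compounds titrated.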
The depositor's hits bear a star; [ ] = remark or other dose. Unless noted, calls follow the shape of the dose curve; as a rule, active = well fitted curve in the direction sought with a large enough effect; inconclusive = small, poorly fitted or top-dose-only effect, or another doubt; inactive = no such curve, though single readings can be large; an effect the other way counts as inactive or inconclusive.

For C=CCN1C(=O)C(C)(C)Nc2ccccc21 the results were IMPase Li cell 22%[38.3 µM], HPGD inh -6%, HTT ATP protect -2%[10 µM], IMPase inh 7, ALDH1A1 inh -4% and HTT aggregate 7%.
`CC(OC(=O)c1ccc(O)cc1)C(=O)Nc1cc(C(F)(F)F)ccc1Cl` (stereo not drawn) gave HTT ATP protect -17%[10 µM] and HTT aggregate -28%[9.22 µM].
O=C1CC(N2CCN(c3ccc(O)cc3)CC2)C(=O)N1Cc1cccs1 (stereo not drawn) was read as IMPase Li cell 26%[38.3 µM], HPGD inh -1%, HTT ATP protect 6%[10 µM], IMPase inh -5, ALDH1A1 inh 25µM* and HTT aggregate 2%.
Screening COc1ccc(OC)c(NC(=O)CSc2ncccc2C(=O)O)c1 returned IMPase Li cell 7%[38.3 µM], HPGD inh 13µM*, HTT ATP protect 13%[10 µM], IMPase inh 0, ALDH1A1 inh inconclusive and HTT aggregate -8%.
Screening COCC(=O)N1CCC[C@@]2(CCN(C(=O)Nc3cccc(C#N)c3)C2)C1 returned IMPase Li cell -2%, HPGD inh -10%, HTT ATP protect inconclusive and ALDH1A1 inh -15%.
Screening Cc1cc(O)ccc1N/C=C(\C#N)c1nc2ccccc2o1 returned IMPase Li cell 15%, HPGD inh inconclusive, HTT ATP protect -20%[10 µM], IMPase inh 2, ALDH1A1 inh -8% and HTT aggregate -12%.
For CCOC(=O)c1ccc(N2NC(=O)/C(=C/c3ccc(OC(=O)c4ccco4)c(OC)c3)C2=O)cc1 the results were IMPase Li cell 10%, HPGD inh 13µM*, ALDH1A1 inh inconclusive and HTT aggregate 11%.
For O=C(NCCN1CCCCCC1)C1CCC(CNS(=O)(=O)c2cccc3cccnc23)CC1 (stereo not drawn) the results were IMPase Li cell 12%[38.3 µM], HPGD inh -15%, HTT ATP protect -7%, IMPase inh 8, ALDH1A1 inh 13µM* and HTT aggregate 0%.
For COCCN(CCOC)c1nc(C)nc2c1nc(-c1ccccc1)n2CCN1CCOCC1 the results were IMPase Li cell -16%, HPGD inh inconclusive, HTT ATP protect -9% and ALDH1A1 inh inconclusive.
For CC1(C)OC2OC(C(=O)N/N=C/c3cc(Br)ccc3O)C3OC(C)(C)OC3C2O1 (stereo not drawn) the results were IMPase Li cell 4%, HPGD inh -15%, HTT ATP protect 16%[10 µM], ALDH1A1 inh 6% and HTT aggregate 10µM*.
Screening CCn1nc([N+](=O)[O-])c(C(C#N)c2nc3cc(C(F)(F)F)ccc3s2)c(Cl)c1=O (stereo not drawn) returned IMPase Li cell 34%[38.3 µM], HPGD inh inconclusive, HTT ATP protect 28%, IMPase inh -6, ALDH1A1 inh 0.4µM* and HTT aggregate 0%.
CCc1c2c(nc3cccc(OC)c13)OC(CC)C2 (stereo not drawn) was read as IMPase Li cell -2%, HPGD inh inconclusive, HTT ATP protect -54% and ALDH1A1 inh inconclusive.
Screening N[C@@]1(C(=O)O)CN[C@@H](C(=O)O)C1 returned IMPase Li cell -5%, HTT ATP protect -15% and ALDH1A1 inh 15%.
`O=C1CCC(C(=O)N(c2ccccc2)C2(C(=O)NC3CCCCC3)CCCCC2)N1` (stereo not drawn) gave HTT ATP protect 1%, IMPase inh 11, ALDH1A1 inh 7.1µM* and HTT aggregate 11%.
`CCN(CC)CCNC(=O)c1cc([N+](=O)[O-])c(N(C)C)cc1OC` gave HTT ATP protect 5%[10 µM] and HTT aggregate -10%[9.22 µM].
Screening CCN(CC)S(=O)(=O)c1ccc2nc(CCl)[nH]c2c1 returned IMPase Li cell -9%, ALDH1A1 inh 20µM* and HTT aggregate 2%.
CCCc1ccc(-c2cc(C(=O)NC3=NCCS3)c3ccccc3n2)cc1 was read as HTT ATP protect -28%[10 µM], IMPase inh -9, ALDH1A1 inh 2% and HTT aggregate 4µM*.
For Cc1cc(C)cc(Oc2nc3c(c(=O)n(C)c(=O)n3C)n2Cc2ccc(F)cc2)c1 the results were IMPase inh -4.
O=C(NCc1ccccc1Cl)C(=O)NCC1OCCN1S(=O)(=O)c1cccs1 (stereo not drawn) was read as IMPase Li cell 6%, HTT ATP protect 14%[10 µM], ALDH1A1 inh 14µM* and HTT aggregate 23%.
Screening N#Cc1ccc(CN2CC[C@@]3(CCCN(C(=O)c4cccc(F)c4)C3)C2)cc1 returned IMPase Li cell -1%, HPGD inh 28µM*, HTT ATP protect -9% and ALDH1A1 inh -9%.
Screening O=C1c2cccc3c([N+](=O)[O-])ccc(c23)C(=O)N1Cc1cccnc1 returned IMPase Li cell 36%, HTT ATP protect -37%, ALDH1A1 inh -17% and HTT aggregate 35µM*.
`COc1ccc(-c2nc3c(c4c2C[C@H](c2ccccc2)OC4)CN(S(=O)(=O)c2ccc4c(c2)OCCN4C)CC3)c(C)c1` gave IMPase Li cell 11%, HPGD inh 0%, HTT ATP protect -29%[10 µM] and ALDH1A1 inh inconclusive.
For CC(=O)c1cccc(NC(=O)CCS(=O)(=O)c2cc(Br)cc3c2N(C(=O)C2CC2)CC3)c1 the results were IMPase inh -6.
For CC1=CC(=O)c2c(O)ccc(O)c2C1=O the results were IMPase Li cell 24%, HTT ATP protect 8%[10 µM], ALDH1A1 inh 32µM* and HTT aggregate -8%[9.22 µM].
For CC1CC(C)CN(C(=O)c2cccc3c2-c2ccccc2C3=O)C1 (stereo not drawn) the results were HTT ATP protect 15%[10 µM] and HTT aggregate -5%[9.22 µM].
Screening CCOC(=O)c1ccc(N2C(=O)CC(N(C)CCc3ccc(OC)c(OC)c3)C2=O)cc1 (stereo not drawn) returned IMPase Li cell 13%[38.3 µM], HPGD inh -3%, HTT ATP protect -7%, IMPase inh 2, ALDH1A1 inh 10µM* and HTT aggregate 6%.
`Cc1ccc(-c2nc(=S)c3c(n2Cc2ccco2)CCCC3)cc1` gave IMPase Li cell inconclusive, HPGD inh -23%, HTT ATP protect -1%[10 µM], IMPase inh 0, ALDH1A1 inh 13µM* and HTT aggregate 14%.
